Measured values reported in PubChem BioAssay AID1159580 (chemical genetic matrix, 2015).
The campaign covered roughly 5,500 compounds. About 2,000 (36%) were called active. Not shown: some 18% with an inconclusive outcome. Cut-off read from the data, not from the text of the source: active = normalized growth mostly below about 0.91 (no sharp cut-off); inconclusive = no clear call, values can overlap the other calls; inactive = mostly above about 0.92. Some of the results follow.

Test: chemical genetic growth profiling, strain panel (AID 1159580);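 note: tested at 20 µM; growth read once vehicle control cultures reached saturation at 30 °C; 1 = growth at the plate median or of vehicle wells; lower values mean less growth of the strain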
Settings: growth OD
[1] = S. cerevisiae deletion strains, locus YAL013W, strain DEP1, stronger effect = lower value
[2] = S. cerevisiae deletion strains, locus YBR229C, strain ROT2, stronger effect = lower value
[3] = S. cerevisiae deletion strains, locus YDL101C, strain DUN1, stronger effect = lower value
[4] = S. cerevisiae deletion strains, locus YDR150W, strain NUM1, stronger effect = lower value
[5] = S. cerevisiae deletion strains, locus YEL061C, strain CIN8, stronger effect = lower value
[6] = S. cerevisiae deletion strains, locus YGR078C, strain PAC10, stronger effect = lower value
[7] = S. cerevisiae deletion strains, locus YHR030C, strain SLT2, stronger effect = lower value
[8] = S. cerevisiae deletion strains, locus YJR043C, strain POL32, stronger effect = lower value
[9] = S. cerevisiae deletion strains, locus YJR075W, strain HOC1, stronger effect = lower value
[10] = S. cerevisiae deletion strains, locus YKL190W, strain CNB1, stronger effect = lower value
[11] = S. cerevisiae deletion strains, locus YLR039C, strain RIC1, stronger effect = lower value
[12] = S. cerevisiae deletion strains, locus YLR262C, strain YPT6, stronger effect = lower value
[13] = S. cerevisiae deletion strains, locus YMR263W, strain SAP30, stronger effect = lower value
[14] = S. cerevisiae deletion strains, locus YMR307W, strain GAS1, stronger effect = lower value
[15] = S. cerevisiae deletion strains, locus YNL153C, strain GIM3, stronger effect = lower value
[16] = S. cerevisiae deletion strains, locus YNL322C, strain KRE1, stronger effect = lower value
[17] = S. cerevisiae deletion strains, locus YOL006C, strain TOP1, stronger effect = lower value
[18] = S. cerevisiae deletion strains, locus YPL055C, strain LGE1, stronger effect = lower value
[19] = S. cerevisiae deletion strains, locus YPL241C, strain CIN2, stronger effect = lower value

Measured: normalized growth

O=C(O)c1nccnc1C(=O)O
inactive: [1] 0.993 | [2] 0.991 | [3] 0.988 | [4] 0.924 | [5] 0.994 | [6] 1 | [7] 1.02 | S. cerevisiae deletion strains, locus YHR087W, strain rtc3, stronger effect = lower value 1.02 | [8] 0.972 | [9] 0.988 | [10] 1.01 | [11] 1.01 | S. cerevisiae deletion strains, locus YLR058C, strain SHM2 (second series), stronger effect = lower value 1.01 | S. cerevisiae deletion strains, locus YLR085C, strain ARP6, stronger effect = lower value 1.01 | [12] 1.03 | S. cerevisiae deletion strains, locus YML094W, strain GIM5, stronger effect = lower value 1.01 | S. cerevisiae deletion strains, locus YMR219W, strain ESC1, stronger effect = lower value 1.01 | [13] 0.991 | [14] 0.992 | [15] 1 | S. cerevisiae deletion strains, locus YNL298W, strain CLA4 (second series), stronger effect = lower value 1.01 | [16] 1.01 | S. cerevisiae deletion strains, locus YNR030W, strain Alg12, stronger effect = lower value 1.05 | [17] 1.06 | [18] 0.951 | [19] 1.01 | S. cerevisiae deletion strains, locus YPR135W, strain CTF4, stronger effect = lower value 1.05

COP(=O)(OC)OC(Br)C(Cl)(Cl)Br (stereo not drawn)
inactive: [1] 0.966 | S. cerevisiae deletion strains, locus YBR021W, strain FUR4, stronger effect = lower value 1.04 | [2] 0.947 | S. cerevisiae deletion strains, locus YCL029C, strain bik1, stronger effect = lower value 0.997 | S. cerevisiae deletion strains, locus YDL035C, strain GPR1, stronger effect = lower value 0.984 | S. cerevisiae deletion strains, locus YDL074C, strain BRE1, stronger effect = lower value 0.961 | [3] 0.988 | S. cerevisiae deletion strains, locus YDL134C, strain PPH21, stronger effect = lower value 0.994 | S. cerevisiae deletion strains, locus YDL185W, strain tfp1, stronger effect = lower value 0.989 | S. cerevisiae deletion strains, locus YDL192W, strain arf1, stronger effect = lower value 1 | S. cerevisiae deletion strains, locus YDR101C, strain arx1, stronger effect = lower value 0.999 | [4] 0.984 | S. cerevisiae deletion strains, locus YDR162C, strain NBP2, stronger effect = lower value 0.988 | S. cerevisiae deletion strains, locus YDR318W, strain mcm21, stronger effect = lower value 1 | S. cerevisiae deletion strains, locus YDR388W, stronger effect = lower value 1.01 | S. cerevisiae deletion strains, locus YDR502C, strain sam2, stronger effect = lower value 1 | [5] 0.993 | S. cerevisiae deletion strains, locus YER110C, stronger effect = lower value 0.993 | S. cerevisiae deletion strains, locus YER155C, strain BEM2, stronger effect = lower value 1 | S. cerevisiae deletion strains, locus YER167W, strain BCK2, stronger effect = lower value 0.981 | S. cerevisiae deletion strains, locus YGL078C, strain dbp3, stronger effect = lower value 1.01 | S. cerevisiae deletion strains, locus YGL086W, strain mad1, stronger effect = lower value 0.989 | S. cerevisiae deletion strains, locus YGL248W, strain PDE1, stronger effect = lower value 0.968 | [6] 0.987 | S. cerevisiae deletion strains, locus YGR135W, strain pre9, stronger effect = lower value 1.01 | S. cerevisiae deletion strains, locus YGR229C, strain SMI1, stronger effect = lower value 0.996 | S. cerevisiae deletion strains, locus YGR252W, strain gcn5, stronger effect = lower value 1.06 | [7] 1.01 | S. cerevisiae deletion strains, locus YHR079C, strain IRE1 (second series), stronger effect = lower value 0.995 | S. cerevisiae deletion strains, locus YHR094C, strain hxt1, stronger effect = lower value 1.01 | S. cerevisiae deletion strains, locus YHR129C, strain ARP1, stronger effect = lower value 0.969 | S. cerevisiae deletion strains, locus YHR200W, strain rpn10, stronger effect = lower value 0.997 | S. cerevisiae deletion strains, locus YIL066C, strain RNR3, stronger effect = lower value 0.984 | S. cerevisiae deletion strains, locus YIL073C, strain SPO22, stronger effect = lower value 1.06 | S. cerevisiae deletion strains, locus YIL125W, strain kgd1, stronger effect = lower value 1 | S. cerevisiae deletion strains, locus YIR030C, strain dcg1, stronger effect = lower value 1.01 | S. cerevisiae deletion strains, locus YJL095W, strain BCK1, stronger effect = lower value 1 | S. cerevisiae deletion strains, locus YJL134W, strain LCB3, stronger effect = lower value 0.994 | S. cerevisiae deletion strains, locus YJL168C, strain set2, stronger effect = lower value 0.997 | S. cerevisiae deletion strains, locus YJL187C, strain SWE1 (second series), stronger effect = lower value 0.965 | [8] 0.999 | [9] 0.964 | S. cerevisiae deletion strains, locus YKL009W, strain mrt4, stronger effect = lower value 0.948 | S. cerevisiae deletion strains, locus YKL068W, stronger effect = lower value 0.995 | S. cerevisiae deletion strains, locus YKL085W, strain MDH1 (second series), stronger effect = lower value 1.01 | S. cerevisiae deletion strains, locus YKL085W, strain MDH1, stronger effect = lower value 1.01 | [10] 0.997 | S. cerevisiae deletion strains, locus YKR001C, strain vps1, stronger effect = lower value 1.01 | [11] 0.997 | S. cerevisiae deletion strains, locus YLR058C, strain SHM2, stronger effect = lower value 0.979 | S. cerevisiae deletion strains, locus YLR102C, strain apc9, stronger effect = lower value 0.994 | [12] 0.99 | S. cerevisiae deletion strains, locus YLR268W, strain sec22, stronger effect = lower value 1.01 | S. cerevisiae deletion strains, locus YLR330W, strain CHS5, stronger effect = lower value 0.988 | S. cerevisiae deletion strains, locus YLR342W, strain FKS1 (second series), stronger effect = lower value 0.98 | S. cerevisiae deletion strains, locus YLR371W, strain rom2, stronger effect = lower value 0.999 | S. cerevisiae deletion strains, locus YLR418C, strain cdc73, stronger effect = lower value 0.987 | S. cerevisiae deletion strains, locus YML016C, strain PPZ1, stronger effect = lower value 0.989 | S. cerevisiae deletion strains, locus YML032C, strain rad52, stronger effect = lower value 1.01 | S. cerevisiae deletion strains, locus YML124C, strain tub3, stronger effect = lower value 1.01 | S. cerevisiae deletion strains, locus YMR078C, strain ctf18, stronger effect = lower value 1.02 | S. cerevisiae deletion strains, locus YMR223W, strain ubp8, stronger effect = lower value 1 | [13] 0.989 | [14] 1.02 | S. cerevisiae deletion strains, locus YNL067W, strain RPL9B, stronger effect = lower value 0.974 | S. cerevisiae deletion strains, locus YNL128W, strain TEP1, stronger effect = lower value 0.957 | [15] 0.971 | S. cerevisiae deletion strains, locus YNL233W, strain BNI4, stronger effect = lower value 0.978 | S. cerevisiae deletion strains, locus YNL250W, strain rad50, stronger effect = lower value 0.999 | S. cerevisiae deletion strains, locus YNL271C, strain bni1, stronger effect = lower value 1.01 | S. cerevisiae deletion strains, locus YNL298W, strain CLA4, stronger effect = lower value 1.01 | S. cerevisiae deletion strains, locus YNL307C, strain MCK1, stronger effect = lower value 1.02 | [16] 0.987 | S. cerevisiae deletion strains, locus YNR052C, strain pop2, stronger effect = lower value 1.01 | [17] 1.04 | S. cerevisiae deletion strains, locus YOL012C, strain htz1 1.23 | S. cerevisiae deletion strains, locus YOL147C, strain pex11, stronger effect = lower value 1.01 | S. cerevisiae deletion strains, locus YOR061W, strain CKA2, stronger effect = lower value 0.973 | S. cerevisiae deletion strains, locus YOR069W, strain VPS5, stronger effect = lower value 0.998 | S. cerevisiae deletion strains, locus YOR136W, strain idh2, stronger effect = lower value 1 | S. cerevisiae deletion strains, locus YOR144C, strain elg1, stronger effect = lower value 1 | S. cerevisiae deletion strains, locus YOR184W, strain ser1, stronger effect = lower value 1.01 | S. cerevisiae deletion strains, locus YOR316C, strain cot1, stronger effect = lower value 0.992 | [18] 0.99 | [19] 0.998 | S. cerevisiae deletion strains, locus YPR119W, strain clb2, stronger effect = lower value 1.01 | S. cerevisiae deletion strains, locus YPR141C, strain kar3, stronger effect = lower value 0.993 | S. cerevisiae deletion strains, locus YPR163C, strain tif3, stronger effect = lower value 1 | S. cerevisiae deletion strains, locus YPR167C, strain met16, stronger effect = lower value 0.99 | S. cerevisiae deletion strains, strain wtn01, stronger effect = lower value 1 | S. cerevisiae strains, strain wild type, stronger effect = lower value 0.994
